ClpP mod = qHTS Assay for Activators of ClpP; ATP-dependent Clp protease proteolytic subunit (Bacillus subtilis (strain 168)), P80244; AID 651965, 2013; purified B. subtilis ClpP, FRET peptide cleavage, 20 min; Potency, µM (top dose mostly 57.5 µM), for the others: at the top dose activity change, negative = active; hit rate 1.9% among 340,000; active = well fitted falling curve with a large enough effect; inconclusive = small, poorly fitted or top-dose-only effect; inactive = no such curve, though single readings can be large or run the other way; also: the source files actives as falling curves though it sought activators and does not explain the sign; nearly all actives have a fitted effect of over 65% in size
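ClpP 10 microg/mL final, pH 8 Tris/KCl buffer with BSA, glycerol, Tween-20; compound pinned in; FRET-FV substrate; RT 20 min; Ex320/Em430; ΔFRET vs ADEP 5.8 microM, DMSO, no enzyme.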
Eya2 inh = qHTS Assay for Inhibitors of the Phosphatase Activity of Eya2; Protein phosphatase EYA2 (Homo sapiens), O00167; recombinant Eya2, OMFP fluorescence dephosphorylation (OMFP is methylfluorescein phosphate); Potency, µM (doses to about 76.9 µM), for inactives: top-dose activity, negative = inhibition, usual class: inhibitors; hit rate 0.006% among 330,000; AID 488837, 2010; also: % is scaled to controls: 0 for no effect and ±100 for the full control effect
Target sequence (O00167 whole entry, looked up): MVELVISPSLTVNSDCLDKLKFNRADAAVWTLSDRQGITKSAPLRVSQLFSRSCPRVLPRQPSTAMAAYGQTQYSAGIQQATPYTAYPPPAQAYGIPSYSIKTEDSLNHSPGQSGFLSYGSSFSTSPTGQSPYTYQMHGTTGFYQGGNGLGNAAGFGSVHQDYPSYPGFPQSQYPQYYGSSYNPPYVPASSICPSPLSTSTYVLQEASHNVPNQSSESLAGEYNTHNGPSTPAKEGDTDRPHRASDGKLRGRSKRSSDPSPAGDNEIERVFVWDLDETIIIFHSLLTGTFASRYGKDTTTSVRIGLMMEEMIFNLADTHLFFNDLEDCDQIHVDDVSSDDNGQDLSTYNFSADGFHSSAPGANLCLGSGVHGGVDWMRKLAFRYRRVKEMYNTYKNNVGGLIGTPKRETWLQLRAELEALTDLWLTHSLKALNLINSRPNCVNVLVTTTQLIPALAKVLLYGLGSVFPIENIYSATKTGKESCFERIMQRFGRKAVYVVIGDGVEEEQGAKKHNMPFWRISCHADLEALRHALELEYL
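Eya2 (0.2 uM) preincubated 10 min at ambient with compound, then OMFP substrate added at 50 uM; 10 min reaction in 50 mM HEPES pH 7.5, 50 mM NaCl, 5 uM MgCl2, 0.05% BSA, 1 mM DTT. Fluorescence read at Ex 485/Em 525 nm.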
USP2a inh = qHTS Assay for Inhibitors of Ubiquitin-specific Protease USP2a Using CHOP2 as the Reporter. Ubiquitin carboxyl-terminal hydrolase 2 (Homo sapiens), O75604. USP2 core, Ub-CHOP2 coupled fluorogenic reporter, 485/531. Potency, µM (doses to about 38.3 µM), for the others: at the top dose activity change, negative = inhibition, actives largely listed as inhibitors. hit rate 0.01% among 330,000. AID 463254, 2010;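 also: plate controls were DMSO wells for no effect and full inhibition by NEM control for full effect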
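Cell-free coupled assay: 10nM USP2 core preincubated 30min RT with compound in Tris-HCl pH 8.0/CaCl2/CHAPS buffer, then 25nM Ub-CHOP2 and 25nM reporter substrate; fluorescence (Ex 485/Em 531) read after 60min RT, normalized to NEM inhibition, concentration-response curves fitted.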
GALK inhibitor = qHTS Assay for Inhibitors of Human Galactokinase (GALK) | Purified GALK, Kinase-Glo residual ATP luminescence | Potency, µM (titrated, usually from 57.5 µM), without a hit: at the highest dose activity change, negative = inhibition, hits mostly inhibitors | hit rate 0.007% among 270,000; also: % is scaled to controls: 0 for no effect and ±100 for the full control effect
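ATP-depletion format; final 35 uM ATP, 100 uM D-galactose, 5 nM enzyme; pH 8.0 HEPES/Mg2+ buffer; 60 min RT; luminescence read 10 min after detection reagent.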
The depositor's hits bear a star; ! = not active in a repeat; [ ] = dose if it differs, or a comment. The full list was thinned out, with hits kept by preference. Unless noted, calls follow the shape of the dose curve; as a rule, active = well fitted inhibition curve with a large enough effect; inconclusive = small, poorly fitted or top-dose-only effect, or effect the other way; inactive = flat fitted curve, though single readings scatter. Potency is read from the fitted curve at half-maximal effect.

How did CC(NC(=O)/C(C#N)=C1\N=C(NC(=O)c2ccco2)c2ccccc21)c1ccccc1 (stereo not given) do in these assays?
Eya2 inh: 56µM*; USP2a inh: -2%; GALK inhibitor: -1%

What do the screens show for `COC1=C(N)C(=O)c2nc(-c3nc(C(=O)O)c(C)c(-c4ccc(OC)c(OC)c4O)c3N)ccc2C1=O`?
ClpP mod: -2%; Eya2 inh: -1%; USP2a inh: 0%; GALK inhibitor: 8.9µM*

How did COc1ccc(-c2cc(C(F)(F)F)nc(SCC(=O)NCc3ccc(OC)c(OC)c3)n2)cc1 do in these assays?
ClpP mod: -8%

How did Cc1nc(-c2ccccc2)c(Cc2ccccc2O)c(=O)[nH]1 do in these assays?
ClpP mod: 0%; Eya2 inh: -21%; USP2a inh: -1%; GALK inhibitor: 6%

Results for Oc1ccc2ccccc2c1CN1CCN(c2ccccc2F)CC1 ?
ClpP mod: 11µM*; Eya2 inh: -1%; USP2a inh: 1%; GALK inhibitor: 0%

What do the screens show for `O=C(Nc1ccc(Cl)c(Cl)c1)N1CCSC1c1ccco1` (stereo not given)?
ClpP mod: 5%; Eya2 inh: -19%; USP2a inh: -6%; GALK inhibitor: -3%

How did CC(=O)N1CCN(C(=S)Nc2ccc(Oc3ccccc3)cc2)CC1 do in these assays?
Eya2 inh: -6%; USP2a inh: 2%; GALK inhibitor: 8%

How did COc1ccc(CN(Cc2cc3cc(OC)c(OC)cc3[nH]c2=O)C(=O)NC2CCCCC2)cc1 do in these assays?
ClpP mod: -28%; Eya2 inh: 11%; USP2a inh: 2%; GALK inhibitor: -2%

Results for CCOc1ccc(Nc2oc(-c3cccs3)nc2C#N)cc1 ?
ClpP mod: 18µM*; GALK inhibitor: 2%

How did COc1cccc(N(C(=O)Cn2nnc3ccccc32)C(C(=O)NCc2ccco2)c2cccnc2)c1 (stereo not given) do in these assays?
ClpP mod: 35µM*; Eya2 inh: -2%; USP2a inh: -2%; GALK inhibitor: -2%

Results for Nc1ccccc1-c1ccccc1N ?
ClpP mod: 7.9µM*; Eya2 inh: -6%; USP2a inh: -4%; GALK inhibitor: 3%

How did N#Cc1c(-c2cccs2)cc(-c2ccccn2)nc1N do in these assays?
ClpP mod: 13µM*; Eya2 inh: 9%; USP2a inh: 0%; GALK inhibitor: 3%

Results for C=CCNc1oc(-c2ccc(OCC)cc2)nc1C#N ?
ClpP mod: 0.79µM*; Eya2 inh: 0%; USP2a inh: 5%; GALK inhibitor: -3%

What do the screens show for `FC(F)Sc1ccc(NC(=S)NC2CCCC2)cc1`?
Eya2 inh: -27%; USP2a inh: 11%; GALK inhibitor: 0%

Results for COC(=O)c1nn(-c2ccccc2)nc1-c1nn(-c2ccccc2)nc1C(=O)OC ?
ClpP mod: inconclusive; Eya2 inh: -11%; USP2a inh: 0%; GALK inhibitor: 1%

How did COc1ccc(-c2nc(C#N)c(NCc3ccco3)o2)cc1 do in these assays?
ClpP mod: 4%; Eya2 inh: -8%; USP2a inh: 0%; GALK inhibitor: -2%

How did CCOc1ccccc1NC(=O)Nc1ccc2nc(N3CCN(C)CC3)cc(C)c2c1 do in these assays?
ClpP mod: 11µM*

Results for Cc1cc(=O)oc2cc(OCC(O)CN3CCc4ccccc4C3)ccc12 (stereo not given) ?
ClpP mod: inconclusive; Eya2 inh: -7%; USP2a inh: 2%; GALK inhibitor: 0%

Results for O=C1CCCc2c1[nH]c1ccc(CN3CCCCC3)cc21 ?
ClpP mod: 28µM*; Eya2 inh: 3%[15.4 µM]; USP2a inh: 1%; GALK inhibitor: 3%

What do the screens show for `COc1ccc(-c2nnc(Nc3nc4c(OC)cccc4s3)o2)cc1`?
ClpP mod: 40µM*; Eya2 inh: 33%[15.4 µM]; USP2a inh: -3%; GALK inhibitor: 0%

How did COc1cc(SC)ccc1C(=O)OCC(=O)NCC(C)C do in these assays?
ClpP mod: 40µM*; Eya2 inh: -18%; USP2a inh: 2%; GALK inhibitor: 1%

Results for COc1ccc(-c2noc(CCC(=O)NCCCN3CCN(c4ccc(F)cc4)CC3)n2)cc1 ?
ClpP mod: 0%; Eya2 inh: 7%; USP2a inh: 1%; GALK inhibitor: -1%

Results for CCCCOC(=O)CSCC(=O)N1N=C(c2cccs2)CC1c1ccc(F)cc1 (stereo not given) ?
ClpP mod: 14µM*; Eya2 inh: -13%; USP2a inh: -2%; GALK inhibitor: -2%

How did COc1cc2c(cc1OC)C(c1cc3cc4c(cc3[nH]c1=O)OCO4)N(C(=O)C1CC1)CC2 (stereo not given) do in these assays?
ClpP mod: 25µM*; Eya2 inh: -1%; USP2a inh: 1%; GALK inhibitor: -4%

What do the screens show for `Cc1cc(O)c(Oc2cc(C)cc(O)c2O)c(O)c1`?
ClpP mod: 1%; Eya2 inh: -7%; USP2a inh: 0%; GALK inhibitor: 0%

Results for O=C(NCc1ccccn1)Nc1ccccc1Cl ?
ClpP mod: -2%; Eya2 inh: -8%; USP2a inh: -1%; GALK inhibitor: 6%

Results for CCCOc1ccc(-c2nc(SC)[nH]c(=O)c2C#N)cc1OC ?
ClpP mod: -14%

Results for CCCCN(Cc1cc2cc(OC)ccc2[nH]c1=O)C(=O)c1ccco1 ?
ClpP mod: 32µM*; Eya2 inh: -21%; USP2a inh: -2%; GALK inhibitor: 4%

How did O=C(c1ccc([N+](=O)[O-])o1)N1CCOCC1 do in these assays?
Eya2 inh: -1%; USP2a inh: -1%; GALK inhibitor: 0%

Results for COc1ccc(Cl)cc1-n1c(C)cc(C(=O)O)c1C ?
ClpP mod: 1%; Eya2 inh: 2%; USP2a inh: 1%; GALK inhibitor: 7%

How did N#Cc1nc(-c2ccc(OCc3ccccc3)cc2)oc1NCc1ccco1 do in these assays?
ClpP mod: 10µM*; Eya2 inh: -3%; USP2a inh: -2%; GALK inhibitor: -2%

How did CCn1c(Cc2cccc3ccccc23)nnc1SCC(=O)Nc1nccs1 do in these assays?
ClpP mod: 1%; Eya2 inh: -15%; USP2a inh: 3%; GALK inhibitor: -3%

What do the screens show for `C[C@H]1CN([C@@H](C)CO)C(=O)CCCn2nncc2CO[C@H]1CN(C)C(=O)Nc1ccccc1`?
ClpP mod: -4%

What do the screens show for `CCN(CC)Cc1c(O)ccc2c(=O)c(Oc3ccccc3OC)coc12`?
ClpP mod: 18µM*; Eya2 inh: 6%; USP2a inh: -2%; GALK inhibitor: -1%

What do the screens show for `Cc1nn(C)cc1/C=N\NC(=O)Cc1ccc([N+](=O)[O-])cc1`?
ClpP mod: 1%; Eya2 inh: -5%; USP2a inh: 1%; GALK inhibitor: 0%

Results for COc1ccc(-c2nnc(NC(=O)C3CCCO3)s2)cc1 (stereo not given) ?
ClpP mod: 13µM*; Eya2 inh: -23%; USP2a inh: -8%; GALK inhibitor: 2%

High-throughput results: PubChem, National Center for Advancing Translational Sciences (NCATS)
